Screens from PubChem.
HP1b binding inh: inhibitors of HP1-beta chromodomain binding to methylated histone tails. P83916. AlphaScreen HP1-beta / biotin-H3K9me3 peptide binding. Potency, µM (series often up to 114 µM), for inactives: at the top dose activity change, negative = inhibition, usual class: inhibitors. actives 0.56% (n = 390,000). AID 540317; further: nearly all actives have a fitted effect of over 70% in size
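HP1-beta protein (50 nM final) preincubated 30 min at room temperature with biotinylated H3(1-18)K9me3 peptide (50 nM) in PBS pH 7.4, 0.01% Tween-20, then compound added for 30 min. AlphaScreen streptavidin donor/nickel chelate acceptor beads (10 ug/mL final), 30 min dark, luminescence read.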
G9a block: inhibitors of human histone lysine methyltransferase G9a. Potency, µM (top dose mostly 102 µM), without a hit: at the top dose activity, negative = inhibition, actives largely listed as inhibitors. G9a H3K9 monomethylation, AlphaScreen, 2 h. Q96KQ7. AID 504332. actives 8.8% (n = 350,000); further: on the % scale 0 is the no-effect control and ±100 the full control effect; nearly all actives have a fitted effect of over 75% in size
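Compounds were preincubated with 20 nM G9a for 15 min, after which biotinylated H3K9 peptide (500 nM) and SAM (20 uM) started a 2 h room-temperature reaction. Monomethylated product was quantified by antibody-based AlphaScreen chemiluminescence.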
JMJD2A Tudor: JMJD2A Tudor domain (human) inhibition | Potency, µM (highest dose often 114 µM), inactives show at the top dose activity change, negative = inhibition, actives largely listed as inhibitors | actives 4.4% (n = 390,000) | O75164 | AID 504339 | AlphaScreen JMJD2A-Tudor / H3K4me3 peptide binding; further: on the % scale 0 is the no-effect control and ±100 the full control effect; nearly all actives have a fitted effect of over 50% in size
BAZ2B inh: BAZ2B (human) inhibition | Potency, µM (titrated, usually from 114 µM), for inactives: top-dose activity change, negative = inhibition, actives largely listed as inhibitors | AlphaScreen BAZ2B-H3K14Ac peptide displacement | actives 4.4% (n = 360,000); further: on the % scale 0 is the no-effect control and ±100 the full control effect; nearly all actives have a fitted effect of over 60% in size
Target sequence (Q9UIF8 whole entry, looked up): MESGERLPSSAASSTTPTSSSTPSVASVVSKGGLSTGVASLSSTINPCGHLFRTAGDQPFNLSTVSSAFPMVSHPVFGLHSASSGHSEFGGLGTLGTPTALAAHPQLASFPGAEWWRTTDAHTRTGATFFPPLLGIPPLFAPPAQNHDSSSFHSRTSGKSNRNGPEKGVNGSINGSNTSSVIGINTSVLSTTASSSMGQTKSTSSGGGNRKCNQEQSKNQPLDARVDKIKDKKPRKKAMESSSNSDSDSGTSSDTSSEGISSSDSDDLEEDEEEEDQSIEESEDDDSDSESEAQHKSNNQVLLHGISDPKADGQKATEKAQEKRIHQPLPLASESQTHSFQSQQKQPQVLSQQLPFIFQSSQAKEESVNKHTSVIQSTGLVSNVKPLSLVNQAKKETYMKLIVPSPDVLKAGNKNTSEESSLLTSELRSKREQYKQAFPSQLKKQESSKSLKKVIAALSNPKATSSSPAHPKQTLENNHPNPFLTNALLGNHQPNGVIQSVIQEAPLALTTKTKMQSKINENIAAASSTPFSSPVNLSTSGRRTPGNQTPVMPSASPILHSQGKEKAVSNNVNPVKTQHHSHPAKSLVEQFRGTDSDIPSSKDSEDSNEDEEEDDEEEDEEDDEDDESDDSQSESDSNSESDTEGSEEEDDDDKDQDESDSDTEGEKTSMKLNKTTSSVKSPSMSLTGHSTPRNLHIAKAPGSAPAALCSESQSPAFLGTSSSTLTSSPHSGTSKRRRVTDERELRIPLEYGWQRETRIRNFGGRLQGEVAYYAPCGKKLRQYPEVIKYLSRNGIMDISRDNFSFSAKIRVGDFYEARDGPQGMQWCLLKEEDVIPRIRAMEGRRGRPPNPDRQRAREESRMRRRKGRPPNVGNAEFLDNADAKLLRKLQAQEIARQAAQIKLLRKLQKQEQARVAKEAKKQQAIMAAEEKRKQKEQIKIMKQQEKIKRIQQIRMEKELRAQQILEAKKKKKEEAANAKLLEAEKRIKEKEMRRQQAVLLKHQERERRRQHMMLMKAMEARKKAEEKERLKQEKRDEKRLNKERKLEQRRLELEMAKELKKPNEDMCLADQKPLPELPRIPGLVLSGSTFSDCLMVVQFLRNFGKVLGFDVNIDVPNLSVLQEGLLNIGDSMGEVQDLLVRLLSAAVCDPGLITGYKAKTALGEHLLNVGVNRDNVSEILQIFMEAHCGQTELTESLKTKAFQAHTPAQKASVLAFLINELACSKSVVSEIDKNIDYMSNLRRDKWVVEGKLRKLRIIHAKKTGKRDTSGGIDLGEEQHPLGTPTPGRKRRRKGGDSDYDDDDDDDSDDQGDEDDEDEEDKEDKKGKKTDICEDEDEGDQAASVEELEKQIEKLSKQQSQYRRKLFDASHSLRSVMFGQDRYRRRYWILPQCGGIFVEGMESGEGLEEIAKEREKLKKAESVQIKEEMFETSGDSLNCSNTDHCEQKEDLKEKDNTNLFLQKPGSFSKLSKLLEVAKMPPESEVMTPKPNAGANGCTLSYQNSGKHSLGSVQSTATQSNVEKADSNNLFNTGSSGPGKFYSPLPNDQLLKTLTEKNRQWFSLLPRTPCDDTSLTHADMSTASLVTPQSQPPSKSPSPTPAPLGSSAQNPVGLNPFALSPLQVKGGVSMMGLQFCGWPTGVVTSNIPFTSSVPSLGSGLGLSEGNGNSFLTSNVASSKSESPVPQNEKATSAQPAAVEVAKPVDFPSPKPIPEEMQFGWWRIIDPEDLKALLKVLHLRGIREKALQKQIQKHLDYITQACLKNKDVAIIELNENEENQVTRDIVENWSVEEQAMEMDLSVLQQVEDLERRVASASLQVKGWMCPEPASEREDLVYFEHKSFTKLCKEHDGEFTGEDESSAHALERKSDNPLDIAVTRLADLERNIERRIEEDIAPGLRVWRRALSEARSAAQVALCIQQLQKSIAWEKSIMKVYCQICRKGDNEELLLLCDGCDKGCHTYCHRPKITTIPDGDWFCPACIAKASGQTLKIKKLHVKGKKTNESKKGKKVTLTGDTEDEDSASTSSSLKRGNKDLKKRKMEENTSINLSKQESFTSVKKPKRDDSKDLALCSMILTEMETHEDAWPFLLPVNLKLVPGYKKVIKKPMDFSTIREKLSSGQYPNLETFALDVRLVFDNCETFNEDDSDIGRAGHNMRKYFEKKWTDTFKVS
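BAZ2B 50 nM plus b-H3(5-23)K14Ac 50 nM, PBS pH 7.4/0.01% Tween-20, 30 min RT; compound added (max 110 uM), 30 min RT; streptavidin donor/Ni-chelate acceptor beads 10 ug/mL final, 20 min dark; AlphaScreen read.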
L3MBTL1 inh: blocks human L3MBTL1. actives 0.66% (n = 230,000). AID 485360. Q9Y468. AlphaScreen L3MBTL1–H3K9me1 peptide binding. Potency, µM (top dose mostly 57.1 µM), for inactives: top-dose activity, negative = inhibition, usual class: inhibitors; further: on the % scale 0 is the no-effect control and ±100 the full control effect; nearly all actives have a fitted effect of over 60% in size
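L3MBTL1 50 nM + b-AHA-H3(1-15)K9me1 75 nM, 30 min RT; compound added, 30 min RT; streptavidin donor/Ni-chelate acceptor beads 10 ug/mL each final, 30 min RT dark; AlphaScreen read.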
Sfp PPTase inh: blocks B. subtilis Sfp PPTase activity; Q9F4F7; Biochemical Sfp PPTase activity, qHTS; Potency, µM, without a hit: largest response in the series, negative = inhibition, usual class: inhibitors; actives 3.5% (n = 310,000); AID 1490;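 further: the enzyme is Sfp with the accession as filed and its product quenches rhodamine fluorescence; 0% = enzyme reaction without inhibitor and -100% = no enzyme wells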
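Step 1, compound plus 15 nM Sfp-PPTase, 15 min, room temperature. Step 2, add rhodamine-CoA (5 uM) and BHQ-2-YbbR (12.5 uM). Step 3, read 525/598 nm fluorescence at 0 and 30 min.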
Active calls of the source: *; [ ] = another dose, or the depositor's remark. Shown are actives, neighbours in structure and some others; about 12% of the full set was active somewhere. The call rests on the fitted dose curve; in most records, active means well fitted curve in the direction sought with a large enough effect; inconclusive means small, poorly fitted or top-dose-only effect, or another doubt; inactive means no such curve, though single readings can be large; an effect the other way counts as inactive or inconclusive. Potency means the concentration at half of the fitted maximal effect.

`CC(C)CCNC(=O)c1ccccc1SCC(=O)NC1CCCCCCC1` gave HP1b binding inh 37%, G9a block 3%[12.7 µM], JMJD2A Tudor -2%, BAZ2B inh -9% and L3MBTL1 inh 8%.
`CCc1ccc(N(CC(=O)NCc2ccco2)C(=O)CCC(=O)Nc2nccs2)cc1` gave HP1b binding inh 25%, G9a block 11%[59 µM], JMJD2A Tudor -4%, BAZ2B inh 3% and Sfp PPTase inh 15%.
CCCCCCCN(c1ccccc1)[C@@H]1C[C@H]2CCCC(=O)N3CC[C@@H](C1)[C@@H]23 was read as HP1b binding inh -13% and JMJD2A Tudor 45µM*.
`CC(=O)c1c(C)[nH]c(C(=O)OCc2cccc(C)c2)c1C` gave HP1b binding inh -1%, G9a block -49%, JMJD2A Tudor -10%, BAZ2B inh 50µM* and Sfp PPTase inh -2%.
`O=S(=O)(c1ccc2[nH]c3c(c2c1)CCCCC3)N1CCN(c2cccc(Cl)c2)CC1` gave HP1b binding inh 4%, G9a block -34%[59 µM], JMJD2A Tudor inconclusive and BAZ2B inh -11%[57.1 µM].
For Nc1nnc(CC(=O)N/N=C\c2cc([N+](=O)[O-])ccc2O)s1 the results were HP1b binding inh 29%, G9a block inconclusive, JMJD2A Tudor inconclusive, BAZ2B inh 28µM*, L3MBTL1 inh inconclusive and Sfp PPTase inh 4%.
Screening O=C(O)CCc1ccc(-c2ccc(Br)cc2)n1-c1ccc(O)cc1 returned HP1b binding inh inconclusive, G9a block 45µM*, JMJD2A Tudor inconclusive, BAZ2B inh 40µM* and Sfp PPTase inh 11%.
For COCc1cc(C)nc(SCC(=O)Oc2ccccc2)c1C#N the results were HP1b binding inh 34%, G9a block 71%, JMJD2A Tudor 11%, BAZ2B inh 116%, L3MBTL1 inh 70% and Sfp PPTase inh 9%.
For Cc1cccc(Cl)c1OCCCN1CCOCC1 the results were HP1b binding inh inconclusive, G9a block 10µM*, JMJD2A Tudor 1.6µM*, BAZ2B inh inconclusive, L3MBTL1 inh 3% and Sfp PPTase inh -25%.
CCOC(=O)N1CCC2(CC1)NCCc1c2[nH]c2ccccc12 was read as HP1b binding inh 17%, G9a block inconclusive, JMJD2A Tudor -21%, BAZ2B inh -29% and Sfp PPTase inh 10%.
CC(C)(C)C1CCc2nc(NC(=O)Cc3ccccc3)sc2C1 (configuration not stated) was read as HP1b binding inh 34%, G9a block -9%[59 µM], JMJD2A Tudor -1% and BAZ2B inh 7%.
Fc1ccccc1N1CCN(c2ncnc3onc(-c4ccc(Cl)cc4)c23)CC1 was read as HP1b binding inh 35%, G9a block -8%[59 µM], JMJD2A Tudor -2% and BAZ2B inh -13%.
Screening C=CS(=O)(=O)c1sc(Cl)c(N2CCOCC2)c1[N+](=O)[O-] returned HP1b binding inh inconclusive, G9a block 8.9µM*, JMJD2A Tudor 79µM*, BAZ2B inh inconclusive, L3MBTL1 inh -16% and Sfp PPTase inh 22µM*.
O=S(=O)(c1ccc(Cl)cc1)n1c(Cc2ccccc2)nc2ccccc21 was read as HP1b binding inh 35%, G9a block inconclusive, JMJD2A Tudor -9%, BAZ2B inh -22%, L3MBTL1 inh 13% and Sfp PPTase inh 15%.
Screening COCCCNC(=S)NNC(=O)c1cc(Cl)c(O)c(Cl)c1 returned HP1b binding inh 43%, G9a block 16%[12.7 µM], JMJD2A Tudor -1%, BAZ2B inh -1%, L3MBTL1 inh 6% and Sfp PPTase inh -13%.
Screening COc1cc(C2C(C#N)=C(N)Oc3cc(N(C)C)ccc32)cc2c1OCO2 (configuration not stated) returned HP1b binding inh inconclusive, G9a block inconclusive, JMJD2A Tudor 50µM*, BAZ2B inh 45µM*, L3MBTL1 inh 0% and Sfp PPTase inh -27%.
CC(C)c1cccc2nc3c(c([Si](C)(C)C(C)(C)C)c12)Cn1c-3cccc1=O was read as Sfp PPTase inh 79µM*.
`CO[C@H]1COC(=O)C/C=C\[C@H](C)[C@@H](OC)COC(=O)[C@@H](C)COC(=O)C/C=C\[C@@H]1C` gave Sfp PPTase inh 31%.
`Cc1ccc(Oc2ccc(C(F)(F)F)cc2[N+](=O)[O-])c([N+](=O)[O-])n1` gave HP1b binding inh -10%, G9a block -4%, JMJD2A Tudor -27%, BAZ2B inh -25%, L3MBTL1 inh -8% and Sfp PPTase inh 16%.
Cc1ccc(C)c(SCC(=O)Nc2cccc(S(=O)(=O)NC3=NCCCCC3)c2)c1 was read as HP1b binding inh 18%, G9a block 16%[59 µM], JMJD2A Tudor -28%, BAZ2B inh -6%, L3MBTL1 inh 10% and Sfp PPTase inh 2%.
CCN1CCN(c2ccc(S(=O)(=O)N3CCCCC3)cc2NC(=O)c2ccc(OC(F)F)cc2)CC1 was read as HP1b binding inh -3%, G9a block 14µM*, JMJD2A Tudor -18%, BAZ2B inh -3% and L3MBTL1 inh -5%.
Screening CCn1cnc2c(Nc3ccc(CC(=O)N=C(N)N)cc3)nc(C#N)nc21 returned JMJD2A Tudor -21%.
`Oc1ccc(/C=N/n2c(C3CCCCC3)n[nH]c2=S)c(O)c1` gave HP1b binding inh -10%, G9a block 1.6µM*, JMJD2A Tudor 14µM*, BAZ2B inh -33% and Sfp PPTase inh 0.18µM*.
For COc1ccc(N2CCN(CCCNC(=O)Cn3c(-c4cccs4)cc4ccccc43)CC2)cc1 the results were HP1b binding inh -31%, G9a block 10µM*, JMJD2A Tudor 18µM* and BAZ2B inh inconclusive.
Screening COC1C(O)C(CO)OC1n1cnc2c(NC3CCCCC3)ncnc21 (configuration not stated) returned Sfp PPTase inh 5%.
For COc1ccc(N2CCN(C(=O)CCc3c(C)nn(-c4ccc(N5CCCC5)nn4)c3C)CC2)cc1 the results were HP1b binding inh 24%, G9a block -1%[59 µM], JMJD2A Tudor -26% and BAZ2B inh inconclusive.
`CC(=O)Nc1nc(=S)ss1` gave HP1b binding inh -41%, G9a block inconclusive, JMJD2A Tudor -34%, BAZ2B inh 1%, L3MBTL1 inh 9% and Sfp PPTase inh 16µM*.
`O=C(NCc1n[nH]c(=S)n1-c1ccccc1)c1ccc(S(=O)(=O)N2CCOCC2)cc1` gave HP1b binding inh 10%, G9a block inconclusive, JMJD2A Tudor 7.1µM*, BAZ2B inh -4%, L3MBTL1 inh -3% and Sfp PPTase inh -15%.
Screening CCC(C)(C)n1nnnc1C(c1cc2cccc(C)c2[nH]c1=O)N1CCCC1 (configuration not stated) returned HP1b binding inh 12%, G9a block 11µM*, JMJD2A Tudor -31%, BAZ2B inh -28%, L3MBTL1 inh -5% and Sfp PPTase inh -23%.
